Source: ChEMBL document CHEMBL1157539, “Thousands of chemical starting points for antimalarial lead identification” (Nature, 2010)
The whole screen tested about 13,000 compounds, of which fewer than 10 showed an effect of 50% or more. Not all results are given here.

Test system: Plasmodium falciparum
Experiment: GSK_TCMDC: Inhibition of Plasmodium falciparum 3D7 LDH activity, using an LDH reporter assay. Test compounds present at 2uM
Format: functional, organism-based

Point of comparison: `Fc1ccc2[nH]c(-c3cccc(-c4ccc(CNCc5cnn(-c6ccccc6)n5)cc4)c3)nc2c1`, inhibition 0%. Against it:
- Fc1ccc(C=NN=c2cc[nH]c3ccccc23)cc1 — higher, 4%
- COc1ccc(OCCCCON2C(=N)N=C(N)NC2(C)C)cc1 — higher, 4%
- COc1cccc(CCN(Cc2ccccc2-c2ccc(CNC3CC(C)(C)NC(C)(C)C3)cc2)C(=O)NC2CCCCC2)c1 — the same, 0%
- N#Cc1ccc(N2C[C@@H](OCc3ccccc3)C[C@H]2C(=O)NCCC(c2ccccc2)c2ccccc2)c2ccccc12 — the same, 0%
- CCCCCCOc1ccc(C(=O)N(Cc2ccccc2)c2c(-c3ccccc3)nc3cc(C)ccn23)cc1 — higher, 3%
- CCc1cccc2sc(N3CCN(C(=O)c4ccc([N+](=O)[O-])o4)CC3)nc12 — the same, 0%
- CCOc1c(CCNCCCCNCCc2ccc3ccccc3c2OCC)ccc2ccccc12 — the same, 0%
- CN1CCC(Oc2ccc(CN3CC[C@H](NC(=O)c4ccc(Cl)c(F)c4)C3)c3ccccc23)C1 (stereo partly drawn) — higher, 3%
- CCN(CC)CCN(Cc1ccc(-c2ccc(C(F)(F)F)cc2)cc1)C(=O)Cn1c(CCc2ccccc2F)nc(=O)c2ccccc21 — the same, 0%
- Cc1cccc2nc(-c3cccc(-c4ccc(NC(=O)c5ccoc5)cc4)c3)[nH]c12 — the same, 0%
- O=c1cc(NCCCNCc2cccc(OC(F)(F)F)c2)[nH]c2ccccc12 — the same, 0%
- O=C(Nc1ccc2c(c1)CCC2)N[C@H]1CCN(Cc2ccc(OCCCN3CCCCC3)cc2)C1 — the same, 0%
- CCN1CCC(N(Cc2ccc(-c3ccc(C(F)(F)F)s3)cc2)C(=O)Cn2c(CCc3cccc(F)c3F)nc(=O)c3ccccc32)CC1 — higher, 7%
- CNCCNCc1ccc(-c2ccc(-c3nc4cc(F)ccc4[nH]3)cc2)cc1 — higher, 4%
- O=C1C(=Cc2c(O)ccc3ccccc23)SC(=NCc2ccccc2)N1Cc1ccccc1 — the same, 0%
- COC(=O)c1cccc(CNCc2cccc(-c3ccc(-c4nc5cccc(C)c5[nH]4)s3)c2)c1 — higher, 1%
- CCN1CCC(N(Cc2ccc(-c3ccc(C(F)(F)F)cc3)cc2)C(=O)Cn2c(CCc3cccc(F)c3F)nc(=O)c3ccccc32)CC1 — higher, 3%
- Cc1cccc2nc(-c3cccc(-c4ccc(NC(=O)c5cnccc5C(F)(F)F)cc4)c3)[nH]c12 — the same, 0%
- CCOC(=O)NC1=NC(C)(C)N(OCCCOc2ccc(C)cc2C)C(NC(=O)OCC)=N1 — higher, 7%
- CS(=O)(=O)c1cc2c(Nc3ccc(N4CCOCC4)cc3)c(C(N)=O)cnc2cc1Br — the same, 0%
- COc1ccc2nccc(N3CCC(CCNCc4cc5c(cn4)OCCO5)CC3)c2c1 — higher, 6%
- O=C(Nc1cccc(F)c1)N1CCC(CN2CCOC(c3ccccc3)(c3ccccc3)C2)CC1 — higher, 7%
